Screens from PubChem BioAssay.
Shown are actives, neighbours in structure and some others; about 3.3% of the full set was active somewhere.
VACV mCherry inh – inhibitors of vaccinia virus infection (mCherry reporter signal); Potency, µM (doses to about 36.5 µM), hits mostly inhibitors; Vaccinia virus mCherry reporter infection, fluorescence; 310,000 compounds, 0.63% hits; calls by dose curve; tested in A549 cells; further: nearly all actives have a fitted effect of over 35% in size
Vaccinia Venus – inhibitors of vaccinia virus (Venus reporter); Vaccinia virus Venus reporter expression, fluorescence; Potency, µM (doses to about 36.5 µM), usual class: inhibitors; 330,000 compounds, 0.46% hits; AID 720580; calls by dose curve; tested in A549 cells; further: nearly all actives have a fitted effect of over 30% in size
HCV inhibitor – HCV inhibition; Huh7.5.1 HCVcc-Cre infection, luciferase reporter, 44 h; 340,000 compounds, 3.4% hits; Potency, µM (titrated, usually from 41.8 µM), actives largely listed as inhibitors; active means well fitted inhibition curve with a large enough effect; inconclusive means small, poorly fitted or top-dose-only effect, or another doubt; inactive means no such curve, though single readings can be large or run the other way
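HCVcc-Cre virus at an moi near 0.5 was added right after compound to cells cultured 4 h from seeding (1,000 cells/well). Luciferase activity was determined 44 h later, 15 min after substrate addition at RT.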
Each line names hits and unclear results; the compound was inactive in the other large screens; ! = not active in a repeat.

CNC(=O)/C(C#N)=C/c1c(N(Cc2ccccc2)Cc2ccccc2)nc2c(C)cccn2c1=O	Vaccinia Venus inconclusive, HCV inhibitor 13µM
COc1ccc(N2CCN(C(=O)COC(=O)COc3cccc(C(F)(F)F)c3)CC2)cc1	none (no result: VACV mCherry inh, Vaccinia Venus)
CCCCCCOc1ccc(/C(N)=N/O)cc1	none (no result: VACV mCherry inh)
COc1ccc(C(=O)N/C(=C\c2ccc(-c3cccc([N+](=O)[O-])c3)o2)C(=O)NCCCN2CCOCC2)cc1	Vaccinia Venus inconclusive (no result: HCV inhibitor)
COc1ccc(-c2cc(-c3ccccc3)c(C#N)c(=S)[nH]2)cc1	none (no result: VACV mCherry inh, Vaccinia Venus)
Cc1ccc(C(C)C)c2c1C(c1ccc3c(c1)OCO3)CC(=O)O2 (stereo not drawn)	VACV mCherry inh inconclusive, HCV inhibitor 12.6µM
Cc1ccc(C)c(S(=O)(=O)N2CCCCC2CCNC(=O)C(=O)NCc2ccccc2)c1 (stereo not drawn)	VACV mCherry inh inconclusive, Vaccinia Venus inconclusive, HCV inhibitor 22.4µM
Cc1cc(OCC(=O)NC2CC(C)(C)NC(C)(C)C2)c(C)cc1Br	HCV inhibitor 10µM
COc1ccc2sc(N(CCCN(C)C)C(=O)c3ccc(C(=O)c4ccccc4)cc3)nc2c1	Vaccinia Venus inconclusive, HCV inhibitor inconclusive
CN(Cc1ccccc1)C(=O)c1cccc(NC(=O)Cc2cccc(NC(=O)C3CCN(C(=O)C4CC4)CC3)c2)c1	HCV inhibitor inconclusive
CCOC(=O)c1cc(CC)sc1NC(=O)CSc1nc2ccccc2c(=O)n1Cc1ccco1	none
CC(C)OC(=O)c1ccc(N2CCN(c3ccccc3F)CC2)nc1	HCV inhibitor 11µM (no result: VACV mCherry inh, Vaccinia Venus)
CCCS(=O)(=O)NCc1c(C)ncc2c1CCN(C(=O)c1cccc(Cl)c1F)C2	none (no result: HCV inhibitor)
C#CC(=O)N(c1cccc(OC)c1)C(C(=O)NC1CCCC1)c1cccs1 (stereo not drawn)	VACV mCherry inh 20µM, Vaccinia Venus 14.1µM, HCV inhibitor 0.562µM
Nc1cccnc1Sc1cccc(Cl)c1	none (no result: VACV mCherry inh, Vaccinia Venus)
COc1ccccc1Sc1nc(-c2ccccn2)ncc1OC	VACV mCherry inh 5.01µM, HCV inhibitor inconclusive
Cc1ccc(NC(=O)CSc2nc3ccc(Nc4nc(N5CCOCC5)nc(N5CCOCC5)n4)cc3s2)cc1	none
CCCOc1ccc(Br)cc1/C=N/O	Vaccinia Venus inconclusive, HCV inhibitor 10µM (no result: VACV mCherry inh)
CN(C(=O)COC(=O)c1cc([N+](=O)[O-])ccc1N1CCOCC1)C1CCCCC1	none (no result: HCV inhibitor)
CN(C)C(=O)/C(=C\c1ccc(-c2cccc([N+](=O)[O-])c2)o1)NC(=O)c1ccccc1	Vaccinia Venus inconclusive, HCV inhibitor inconclusive
Cc1cc(N(CCO)Cc2ccccc2)n2nc(-c3ccc(C(C)(C)C)cc3)nc2n1	none (no result: HCV inhibitor)
CN(C)CCCNC(=O)/C(=C\c1ccc(-c2ccc(Br)cc2)o1)NC(=O)c1ccccc1	VACV mCherry inh 11µM, Vaccinia Venus 13µM, HCV inhibitor inconclusive
COc1ccc(-n2nc3c(N4CCC(C(=O)N5CCCCCC5)CC4)nnc(C)c3c2C)cc1	HCV inhibitor 11.2µM (no result: VACV mCherry inh, Vaccinia Venus)
O=C(CNC(=O)c1ccc(Cl)cc1)OCc1cc(=O)n2nc(C3CCCCC3)sc2n1	none (no result: HCV inhibitor)
CCCCN1CC(c2nc3ccccc3n2CCCCOc2c(C)cccc2C)CC1=O (stereo not drawn)	none (no result: HCV inhibitor)
CN(C)c1ccc(N=Nc2ccccc2)cc1	none (no result: HCV inhibitor)
CCc1c(C)nc2ncnn2c1Nc1ccccc1C	none
O=S(=O)(Nc1ccc(-c2ccc3nncn3n2)cc1)c1cc(F)ccc1F	VACV mCherry inh inconclusive
O=C1C=CC2(O[C@H](c3ccccc3)[C@@H](c3ccccc3)O2)[C@H](Sc2ccccc2O)C1	VACV mCherry inh 10µM, Vaccinia Venus inconclusive, HCV inhibitor inconclusive
CCOC(=O)C(=Cc1cc(=O)c(OC)co1)C(=O)OCC	HCV inhibitor 10µM (no result: VACV mCherry inh, Vaccinia Venus)
CCOC(=O)C1CCN(C(=O)CN2C(=O)COc3ccc(C(C)(C)C)cc32)CC1	none (no result: VACV mCherry inh, Vaccinia Venus)
O=C(COc1ccccc1[N+](=O)[O-])Nc1ccc(NC(=O)c2cc3ccccc3o2)cc1	HCV inhibitor 11µM
CN(C)c1ccc(N=Nc2nc3ccccc3n2C)cc1	HCV inhibitor 10µM (no result: VACV mCherry inh, Vaccinia Venus)
COc1ccccc1NC(=O)C1=C(C)NC(SCC(=O)c2ccccc2)=C(C#N)C1c1ccco1 (stereo not drawn)	HCV inhibitor 7.9µM
Fc1ccc(NC(=S)N2CCn3cccc3C2c2cccnc2)cc1 (stereo not drawn)	none
COc1ccc(-c2cc(=O)oc3c(C)c(OC(C)C(=O)Nc4ccc(CN5CCOCC5)cc4)ccc23)cc1 (stereo not drawn)	HCV inhibitor 13µM (no result: VACV mCherry inh, Vaccinia Venus)
COc1cccc(NC(=O)CSc2nnc3scc(-c4ccc(Cl)cc4)n23)c1	none (no result: HCV inhibitor)
CCc1ccc(C2Sc3ccccc3NC3=C2C(=O)c2ccccc23)cc1 (stereo not drawn)	none (no result: HCV inhibitor)
Cc1cccc(NC(=S)NCc2ccccc2Cl)c1C	none (no result: VACV mCherry inh, Vaccinia Venus)
O=C(Nc1ccc(CN2CCS(=O)(=O)CC2)cc1)c1ccccc1	none (no result: VACV mCherry inh, Vaccinia Venus)
Cc1ccc(S(=O)(=O)/N=C2\C=C(Nc3ccc(O)cc3)C(=O)c3ccccc32)cc1	VACV mCherry inh 5.01µM, Vaccinia Venus 2.24µM, HCV inhibitor 6.31µM
c1ccc2c(CN3CCSCC3)cccc2c1	none (no result: VACV mCherry inh, Vaccinia Venus)
C=C1C(=O)[C@]23C[C@H]1CCC2[C@]1(C)CCC[C@@](C)(C(=O)O)C1C[C@@H]3O (stereo partly drawn)	VACV mCherry inh 6.3µM, Vaccinia Venus 3.5µM (no result: HCV inhibitor)
Cc1ccc2nc(-c3ccc(SCC(=O)Nc4nc(C)cs4)nc3)[nH]c2c1	VACV mCherry inh inconclusive, Vaccinia Venus inconclusive
CCc1cccc(NC(=O)COC(=O)c2ccccc2OCc2ccccc2Br)c1	VACV mCherry inh inconclusive, Vaccinia Venus 13µM (no result: HCV inhibitor)
CC(=O)NC1=NC(=O)/C(=C/c2cn(C(C)=O)nc2-c2ccccc2)S1	none (no result: VACV mCherry inh, Vaccinia Venus)
COc1ccc(C(C(=O)NC2CCCC2)N(C(=O)c2snc(-c3ccc(F)cc3)c2N)c2ccccc2)cc1 (stereo not drawn)	none (no result: VACV mCherry inh, Vaccinia Venus)
CN1CCC(OC(=O)c2ccc(Br)cc2)CC1	none (no result: VACV mCherry inh, Vaccinia Venus)
CC(C)n1cnnc1SCC(=O)Nc1cccnc1Cl	none (no result: VACV mCherry inh, Vaccinia Venus)
O=C(c1cc(C2CC2)nn1-c1ccccc1)N1CCN(S(=O)(=O)c2ccccc2)CC1	HCV inhibitor inconclusive
CC(C)(C)c1ccc(-n2ncc3c2CCCC3NC(=O)CCn2cncn2)cc1 (stereo not drawn)	none
NC(=S)Cc1ccc(Cl)cc1Cl	none
COC(=O)C1=CN(c2ccc(OC)cc2)C(N)=C(C#N)C1c1cccc2ccccc12 (stereo not drawn)	VACV mCherry inh inconclusive (no result: HCV inhibitor)
CN(C)C(=O)c1ccc(-c2cncnc2NCCN2CCOCC2)cc1	none (no result: HCV inhibitor)
CNC(=O)c1cc(Oc2ccc(NC(=O)Nc3ccc(Cl)c(C(F)(F)F)c3)cc2)ccn1	VACV mCherry inh inconclusive, Vaccinia Venus 10µM, HCV inhibitor 11µM
COc1ccc(CN2Cc3ccccc3OC(c3ccccc3OC)C2)cc1O (stereo not drawn)	none (no result: HCV inhibitor)
COc1ccc(CC(=O)Nc2nc(-c3cc(OC)ccc3OC)cs2)cc1	VACV mCherry inh 11µM, Vaccinia Venus inconclusive, HCV inhibitor 13µM
Cc1ccccc1-c1ccc(CN2CCc3nnc(CNC(=O)c4ccccn4)n3CC2)cc1	none (no result: HCV inhibitor)
CCc1cccc(CC)c1NC(=O)CN(C)S(=O)(=O)c1ccc2c(c1)n(C)c(=O)c(=O)n2C	none (no result: HCV inhibitor)
C=CC[C@H](CC(=O)N(CCO)Cc1ccccc1)C(=O)NCCOC(=O)[C@@H](CC=C)Cc1ccc(F)cc1	HCV inhibitor inconclusive
O=C(Nc1nccs1)c1ccc(-c2ccccc2[N+](=O)[O-])o1	HCV inhibitor inconclusive
CC(=O)Nc1cccc(C(=O)/C=C/c2ccc(F)cc2)c1	HCV inhibitor inconclusive
CCOc1ccc(CNC(=O)c2ccc3c(c2)c(C)c(C)n3Cc2ccccc2)cc1OC	none (no result: HCV inhibitor)
Cc1cccc(NC(=O)c2oc3ccccc3c2NC(=O)c2cc(=O)c3ccc(C)cc3o2)c1	none (no result: HCV inhibitor)
Nc1c(Br)cc(/C=C/c2ccnc3ccccc23)cc1Br	none (no result: HCV inhibitor)
COc1cc(NC(=O)CN2c3cccc4cccc(c34)S2(=O)=O)cc(OC)c1OC	VACV mCherry inh inconclusive, Vaccinia Venus inconclusive, HCV inhibitor 11.2µM
CCNC(=O)/C(C#N)=C/c1c(N2CCOCC2)nc2ccccn2c1=O	none
Cc1cc(C(=O)NC2CCCc3c2cnn3-c2ccc(C(C)(C)C)cc2)nn1C (stereo not drawn)	HCV inhibitor 7.1µM
CCc1cc(C(=O)N(Cc2ccccc2)c2c(N)n(CCOC)c(=O)[nH]c2=O)sc1C	none
OC[C@@H]1[C@@H](c2ccccc2)C(c2ccccc2)=NN1c1ccccc1	VACV mCherry inh inconclusive
O=C1NC(=S)N/C1=C/c1cccc2ccccc12	none (no result: VACV mCherry inh, Vaccinia Venus)
